Most compounds without a hit are left out; they make up all but 3.6% or so of the library.
mHTT-CaM PPI inh: mutant huntingtin-calmodulin interaction inhibitors – biochemical, AlphaScreen, primary screen. P42858. AlphaScreen His-mHTT/GST-CaM binding, luminescence. inhibition, % at 15 µM. actives 3.6% (n = 190,000)
Pf apPOL block: Pf-apPOL inhibitors, biochemical, fluorescence. Plasmodium falciparum apicoplast DNA polymerase (apPOL). Recombinant Pf-apPOL, molecular beacon fluorescence, 1.5 h. inhibition, % at 10 µM. actives 0.25% (n = 210,000). AID 1794808, 2022
Each line names hits and unclear results; the compound was inactive in the other large screens; ! = not confirmed by another sample. Rule as the data show it: active = inhibition above about 50%; inactive = the rest.

O=C(Cc1ccccc1)NC(c1ccccc1)c1ccc2cccnc2c1O (stereo not drawn)	mHTT-CaM PPI inh 100
Cn1ncc(Cl)c1C(=O)O	none (no result: Pf apPOL block)
CCn1ccc(C(=O)N2CCCC(c3nc(CCNC(=O)C4CC4)cs3)C2)n1 (stereo not drawn)	none
COc1ccc(OC)c(S(=O)(=O)Nc2ccc(C)c(Cl)c2)c1	none
COc1cc(O)c(CN(C)C)c2oc(-c3ccccc3)cc(=O)c12	none
COc1ccc(CN([C@H](C)C=O)S(=O)(=O)N(Cc2ccccc2)[C@H](C=O)C(C)C)cc1	mHTT-CaM PPI inh 97
COc1cc(/C=C2/C(=O)N(c3cccc(Br)c3)N=C2C)ccc1OC(C)C	none
O=C(Nc1c(C(=O)O)oc2ccc(Cl)cc12)c1ccc(C(F)(F)F)cc1	Pf apPOL block 85
CN(C)c1ccc(CCCNS(=O)(=O)Cc2cccc(Cl)c2)cc1	none
CN(C)C=C(C#N)C(=O)Nc1ccc(F)c(Cl)c1	none (no result: mHTT-CaM PPI inh)
O=C(NCCc1ccncc1)C1CCc2sc(C(=O)N3CCCCC3)cc2C1 (stereo not drawn)	none
COc1ccc(Cl)cc1CN1CCN(c2ccc(N3C(=O)COCC3=O)cc2[N+](=O)[O-])CC1	mHTT-CaM PPI inh 79.0
COc1cccc2c1Oc1ccccc1N=C2N1CCN(C(=O)C(C)C)C(C)C1 (stereo not drawn)	none
CCCNC(=O)c1cncc(-c2ccc(F)cc2F)c1	Pf apPOL block 62
Cc1cccc(C2CC(c3ccc(Br)cc3)Nc3nc(N)nn32)c1 (stereo not drawn)	mHTT-CaM PPI inh 55
CC(C)c1ccc(C(=O)N2CCCC2COc2ccc(C(=O)NC3CC3)cc2)cc1 (stereo not drawn)	none
Cc1nc2c(C(=O)NCc3ccccc3)c[nH]n2c(=O)c1Cc1ccccc1Cl	none
NC(=O)C1CCN(C(=O)Cc2cc(-c3ccco3)on2)CC1	Pf apPOL block 73
COc1ccc(Br)cc1C1NC(C(=O)O)CS1 (stereo not drawn)	none
Oc1c(C(Nc2ccccn2)c2ccc3c(c2)OCO3)ccc2cccnc12 (stereo not drawn)	mHTT-CaM PPI inh 98.9
NC(=O)N1c2ccccc2C=Cc2ccccc21	none (no result: mHTT-CaM PPI inh)
Oc1ccccc1CN1CCCC1	none
Cc1ccc(N2NC(=O)/C(=C\c3ccc(Cl)c([N+](=O)[O-])c3)C2=O)cc1C	mHTT-CaM PPI inh 96
N=c1c(C(=O)NCc2cccnc2)cc2c(=O)n3ccccc3nc2n1C1CCCC1	none
O=C(NCc1cccc(Cl)c1)C1CCN(c2cncnc2N2CCCC2)CC1	mHTT-CaM PPI inh 51.7
Cc1ccc(CNC(=O)Cc2cn(C)c3ncccc23)cc1	none
CCCCN(CC)C(=O)CSc1nc2n[nH]c(C)c2c(=N)n1-c1cccc(C)c1	none
COC(=O)c1ccc(C=C2Oc3c(ccc(O)c3CN3CCN(CCO)CC3)C2=O)cc1	none
CC(C)C1C(=O)N(Cc2cn(CC3CCCCC3)nn2)CCS(=O)(=O)N1Cc1ccc(-c2cccc(CO)c2)cc1 (stereo not drawn)	mHTT-CaM PPI inh 55
O=[N+]([O-])c1ccccc1CNc1ccc2cn[nH]c2c1	mHTT-CaM PPI inh 59
Cc1cc2[nH]c(C(=O)Nc3cccc(C)c3C)c(CN3CCOCC3)c2s1	mHTT-CaM PPI inh 52.9
Cc1scc2nc(C(=O)NCc3cccc(F)c3)nc(N(C)C)c12	none
O=C(NCc1cccnc1-c1ccccc1)c1ccc2c(c1)OCO2	none
Cc1cc(C)c(-c2[nH]ncc2-c2nc3ccccc3s2)c(O)c1	mHTT-CaM PPI inh 86
Brc1csc(CN2CCc3nc(N4CCOCC4)ncc3C2)c1	mHTT-CaM PPI inh 57
O=[N+]([O-])c1cc(S(=O)(=O)N2CCCCC2)ccc1N1CCCCC1	none
Cc1cc(NS(=O)(=O)c2cccs2)n[nH]1	none (no result: mHTT-CaM PPI inh)
Cc1ccc(CNC(=O)C2CCCN(C(=O)c3cccc(C(F)(F)F)c3)C2)cc1 (stereo not drawn)	none
O=C(Nc1ccc(F)cc1)ON=c1oc2cc3c(cc2c2c1CCCC2)CCC1(CCCCC1)O3	none
Cc1cccc(NC(=O)C2CCCN(c3ncc(-c4ccc(F)cc4)cn3)C2)c1 (stereo not drawn)	none
CCN(CC)C(C)CN1c2ccccc2Sc2ccccc21 (stereo not drawn)	none (no result: mHTT-CaM PPI inh)
Cc1ccc(-c2nc(C(=O)N3CCN(C4CCCCC4)CC3)cs2)n1C	mHTT-CaM PPI inh 70
N#Cc1c([N+](=O)[O-])cc([N+](=O)[O-])cc1S(=O)(=O)Cc1ccccc1	mHTT-CaM PPI inh 79.0
O=c1[nH]c(-c2ccc(F)cc2)cn1-c1ccc(Br)cc1	none
CNC(=O)N1CCc2ccc(C(=O)N(C)C)cc21	none
CCc1ccc(OCC(=O)O/N=C(\N)c2cccnc2)c(Br)c1	none
COc1ccc(N2CC(c3nnc(NC(=O)Cc4ccccc4Cl)o3)CC2=O)cc1 (stereo not drawn)	none
N#CC1=C(N)OC(c2ccccc2)=C(n2cncn2)C1c1ccc(Br)cc1 (stereo not drawn)	mHTT-CaM PPI inh 57
O=C(Cn1ccc2c(=O)[nH]ccc21)Nc1cccc(Cl)c1	Pf apPOL block 79
CC(C)(C)C(=O)Nc1ccc2c(c1)CC(C(=O)NCCCc1ccccc1)CO2 (stereo not drawn)	none
Cc1ccc(NC(=O)c2ccc(-c3ccc([N+](=O)[O-])cc3)o2)cc1-c1nc2ncccc2o1	none
CC1=NOC(=O)/C1=C/c1ccc(-c2ccc(Cl)cc2)o1	mHTT-CaM PPI inh 64
COc1cccc(Nc2ccccc2C)c1	none
O=C(c1cccs1)N1CCN(c2cc(N3CCCCC3)c(F)cc2[N+](=O)[O-])CC1	mHTT-CaM PPI inh 51.0
C=CCNc1nc2ccccn2c(=O)c1/C=C1\SC(=S)N(CC2CCCO2)C1=O (stereo not drawn)	none (no result: Pf apPOL block)
CCN(CC)Cc1c(O)ccc2c1OC(=Cc1cc(OC)ccc1OC)C2=O	none
CCCN1C(=O)Cc2cc(C(=O)N3CCN(c4ccccn4)CC3)ccc21	none
Cc1ccc(C2CCCN2C(=O)Cc2ccc(Cl)cc2)cc1 (stereo not drawn)	mHTT-CaM PPI inh 58
CCOc1ccc(CN2CCc3nc(Nc4ccc5c(c4)OCO5)ncc3C2)cc1OCC	none
Cc1ccc2[nH]cc(CCN3CC(C(=O)Nc4nncs4)CC3=O)c2c1 (stereo not drawn)	none
COc1ccc(-n2nc3c(c2NC(=O)c2ccco2)CS(=O)(=O)C3)cc1	none
Cc1ccccc1CNC(=O)C1(C)CCCN(S(=O)(=O)c2cccc(Cl)c2C)C1 (stereo not drawn)	mHTT-CaM PPI inh 60.9
O=C(O)CCCN1C(=O)C(=Cc2cccc3ccccc23)SC1=S	none
Cc1noc(-c2nn(C)c3c2CN(C(=O)c2ccccc2F)CC3)n1	none
Brc1ccc(-c2cc3ccccn3c2)cc1	none
O=C1C=CC(=O)C(c2cc(C(F)(F)F)ccc2Cl)=C1	mHTT-CaM PPI inh 60
CCOC(=O)c1c(-c2ccc(OC)cc2)oc2ccc(OCC(=O)OC(C)(C)C)cc12	none
COc1cc(CN2COc3ccc4c(c3C2)OC(=Cc2ccccc2)C4=O)cc(OC)c1OC	none
O=C(NCCc1ccc(Cl)cc1)c1cc(-c2cccnc2)nc2ccccc12	mHTT-CaM PPI inh 58
CCCc1ccc(Oc2cn[nH]c2-c2ccc(O)cc2O)cc1	mHTT-CaM PPI inh 82
CCNC(=O)C1CCCc2c1[nH]c1ccc(Cl)cc21 (stereo not drawn)	mHTT-CaM PPI inh 100!
COc1ccc(Cl)cc1NC(=O)N1CCC2(CC1)Nc1ccccc1-n1cccc12	none
COc1ccc2c(c1)-c1onc(C(=O)NCCSC)c1CC2	none
Cc1noc(-c2nn(C)c3c2CN(C(=O)C2CCOC2)CC3)n1 (stereo not drawn)	none
